According to PubChem BioAssay (NCI):
Compounds without any hit were thinned out: in the full panel of roughly 83,000, 20% have a hit.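 How to read the values: 0–100, growth inhibition (40 = 60% inhibited); 0, no net growth; -100 to 0, cell death (-40 = 40% of starting cells died; -100 = all dead).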 A number with no mark means an inactive call. The source made the active and inactive calls. How the source made its calls: active means growth percent below 10; inactive means the rest.

Experiments:
Assay in all cases: NCI-60 one-dose screen, 48 h (100 = growth as untreated, 0 = no growth, -100 = all killed)
Conditions in all cases: 10 µM unless noted
DU-145 prostate = tested on: DU-145 prostate
K-562 leukemia = tested on: K-562 leukemia
MALME-3M melanoma = tested on: MALME-3M melanoma
MDA-MB-231 breast = tested on: MDA-MB-231 breast
RXF 393 renal = tested on: RXF 393 renal
SF-268 CNS = tested on: SF-268 CNS
SF-295 CNS = tested on: SF-295 CNS
SF-539 CNS = tested on: SF-539 CNS
UACC-257 melanoma = tested on: UACC-257 melanoma
M14 melanoma = tested on: M14 melanoma
HCT-15 colon = tested on: HCT-15 colon
HT29 colon = tested on: HT29 colon
SNB-75 CNS = tested on: SNB-75 CNS
SNB-19 CNS = tested on: SNB-19 CNS
U251 CNS = tested on: U251 CNS
PC-3 prostate = tested on: PC-3 prostate
SK-MEL-5 melanoma = tested on: SK-MEL-5 melanoma
UACC-62 melanoma = tested on: UACC-62 melanoma
LOX IMVI melanoma = tested on: LOX IMVI melanoma
SK-MEL-28 melanoma = tested on: SK-MEL-28 melanoma

| SMILES | growth (DU-145 prostate) | growth (K-562 leukemia) | growth (MALME-3M melanoma) | growth (MDA-MB-231 breast) | growth (RXF 393 renal) | growth (SF-268 CNS) | growth (SF-295 CNS) | growth (SF-539 CNS) | growth (UACC-257 melanoma) | growth (M14 melanoma) | growth (HCT-15 colon) | growth (HT29 colon) | growth (SNB-75 CNS) | growth (SNB-19 CNS) | growth (U251 CNS) | growth (PC-3 prostate) | growth (SK-MEL-5 melanoma) | growth (UACC-62 melanoma) | growth (LOX IMVI melanoma) | growth (SK-MEL-28 melanoma) |
| --- | --- | --- | --- | --- | --- | --- | --- | --- | --- | --- | --- | --- | --- | --- | --- | --- | --- | --- | --- | --- |
| COc1cc(F)c(F)c(Nc2ccc(I)cc2F)c1NS(=O)(=O)C1(C[C@H](O)CO)CC1 | 51.2% | 21.9% | 0.42% (active) | 23% | -2.17% (active) | 52.9% | 59.9% | 53.5% | -12.7% (active) | 7.68% (active) | 26.9% | 5.42% (active) | 41% | 43% | 35.6% | 48.9% | 19.1% | -3.18% (active) | 11.9% | 3.06% (active) |
| C=CC(=O)Nc1cccc(Oc2nc(Nc3ccc(N4CCN(C)CC4)cc3)nc3ccsc23)c1 | -48.4% (active) | -25.6% (active) | -84.2% (active) | -58% (active) | -83.9% (active) | 3.11% (active) | 23.9% | -92.9% (active) | -80.8% (active) | -81% (active) | -21.9% (active) | -60% (active) | -81.1% (active) | 12.8% | -84.7% (active) | -44.5% (active) | -97.2% (active) | -78.2% (active) | -85% (active) | -91.6% (active) |
| CNC(=O)c1ccccc1Nc1nc(Nc2ccc3c(c2OC)CCC[C@H](N2CCN(CCO)CC2)C3)ncc1Cl | 18.7% | -43.9% (active) | -52.1% (active) | -19.4% (active) | -23.3% (active) | 17.3% | -63.7% (active) | -41.7% (active) | -75.8% (active) | -69% (active) | 0.498% (active) | -44.3% (active) | -5.43% (active) | 18.8% | -19.4% (active) | 22.9% | -92.4% (active) | -45% (active) | -89.6% (active) | -77.1% (active) |
| Cc1cc(Nc2ncc(Cl)c(Nc3ccccc3S(=O)(=O)C(C)C)n2)c(OC(C)C)cc1C1CCNCC1 | -99% (active) | -53.5% (active) | -84.9% (active) | -88% (active) | -93.4% (active) | -95.3% (active) | -91.6% (active) | -98.9% (active) | -90.1% (active) | -95.2% (active) | -86.4% (active) | -88.1% (active) | -98.1% (active) | -94.9% (active) | -100% (active) | -92.2% (active) | -98.9% (active) | -95.1% (active) | -90.7% (active) | -99.3% (active) |
| O=C(Cn1ccnc1)Nc1ccc(-c2nc3ccccc3s2)cc1 | 81.1% | 39.6% | 81.8% | 80.1% | 102% | 81.1% | 65.5% | 81.3% | 67.6% | 94.4% | 87% | 93.3% | 88.8% | 76.5% | 71.9% | 65.9% | 39.2% | 82.9% | 73.4% | 105% |
| COc1cc2cc(NCc3ccc(Cl)cc3)nc(C)c2cc1OC | 49% | 9.09% (active) | 88.3% | 42.1% | 48.5% | 43.7% | 34.4% | -14.9% (active) | 64.2% | 19.3% | 47% | 10% | 96.3% | 42.6% | 30.9% | 37.9% | 31.3% | 8.46% (active) | 5.76% (active) | 29.9% |
| NC1=Nc2cc(OCCCN3Cc4ccccc4C3)c(OCC3CC3)cc2C12CCCC2 | 78.6% | -8.16% (active) | -58.3% (active) | 36.2% | 60.6% | 74.1% | 64.6% | 49.2% | -47.2% (active) | -70.2% (active) | 25.1% | 5.45% (active) | 60.3% | 82.4% | 49.5% | 45.4% | -11% (active) | 45.7% | 8.85% (active) | -44% (active) |
| COc1cc(N2CCC(N(C)C)CC2)ccc1Nc1ncc(Cl)c(Nc2ccccc2P(C)(C)=O)n1 | 0.609% (active) | 12.5% | 32% | 5.47% (active) | -60.1% (active) | -26.8% (active) | 27.7% | -49.3% (active) | 17.2% | 10.3% | 7.34% (active) | -4.74% (active) | -82.5% (active) | 14.9% | 5.24% (active) | 26% | 16.5% | 16% | -60.3% (active) | 49.4% |
| CNC(=O)c1cnc(C)nc1-c1cc(C(C)(C)C)c(O)c(C(C)(C)C)c1 | 99.8% | 90.4% | 87.5% | 87.5% | 111% | 98% | 88.5% | 91.9% | 100% | 94.1% | 103% | 106% | 67.6% | 87.2% | 97.1% | 89.3% | 92.1% | 90.7% | 110% | 107% |
| COc1ccc(-c2ccc3c(N4CCOC[C@@H]4C)nc(N4CCOC[C@@H]4C)nc3n2)cc1CO | 11.6% | 12.8% | -8.07% (active) | 13% | -27.5% (active) | 14.9% | -35% (active) | -39.2% (active) | -24.8% (active) | 6.2% (active) | 6.93% (active) | 6.32% (active) | -44.9% (active) | 9.71% (active) | 7.15% (active) | 9.37% (active) | -26.8% (active) | -32.3% (active) | 1.2% (active) | -17.1% (active) |
| Cc1nc2cc(-c3nn(C(C)C)c4ncnc(N)c34)ccc2o1 | 1.98% (active) | 10.4% | -38.7% (active) | -9.12% (active) | -54.3% (active) | 4.35% (active) | -53.9% (active) | -61.7% (active) | -45.3% (active) | -7.38% (active) | 1.74% (active) | -8.06% (active) | -70.1% (active) | -4.62% (active) | -15.3% (active) | 3% (active) | -49.2% (active) | -53% (active) | -21.1% (active) | -34.3% (active) |
| CNC(=O)c1cc(Oc2ccc(NC(=O)Nc3cc(C(C)(C)C)nn3-c3ccc4ncccc4c3)c(F)c2)ccn1 | -22.1% (active) | -7.14% (active) | -59.5% (active) | -9.49% (active) | -71% (active) | -19.8% (active) | -13.1% (active) | -66.4% (active) | -24.3% (active) | -71.4% (active) | -12.9% (active) | -45.3% (active) | -94% (active) | 1.45% (active) | -21.7% (active) | -23.6% (active) | -83.5% (active) | -52% (active) | -72.9% (active) | -45.5% (active) |
| COc1ccc(COc2cc3oc(=O)c4cc(C(C)O)ccc4c3cc2OC)cc1 (stereo not given) | 94.9% | 20.1% | 66.8% | 67.2% | 47.8% | 55.8% | 49% | 60.7% | 42.8% | 57.6% | 36.6% | 30.1% | 13.7% | 31.9% | 46.5% | 53% | 56.3% | 50.4% | 76.3% | 56.3% |
| C[C@H](NC(=O)c1c(N)nn2cccnc12)c1cc2cccc(C#Cc3cnn(C)c3)c2c(=O)n1-c1ccccc1 | 34.6% | 17.4% | 50.1% | 37.8% | -16% (active) | 25.3% | 11.6% | 21.7% | 39.1% | 29.5% | 10.6% | 2.38% (active) | -6.15% (active) | 39.3% | 16.7% | 18.9% | 44% | 15.6% | 7.86% (active) | 45.5% |
| CNC(=O)c1nn(C)c2c1C(C)(C)Cc1cnc(Nc3ccc(N4CCN(C)CC4)cc3)nc1-2 | 15.5% | 5.4% (active) | -8.73% (active) | 14.7% | -48.2% (active) | 7.96% (active) | 15.3% | -28.6% (active) | -14.8% (active) | 12.5% | 3.12% (active) | -16.2% (active) | -20.6% (active) | 12.3% | 8.54% (active) | 7.92% (active) | 7.31% (active) | -9.49% (active) | 5.27% (active) | 16.2% |
